Results published in PubChem BioAssay AID1159580 (chemical genetic matrix, 2015).
In all, about 5,500 compounds went through this assay and about 2,000 (36%) were called active. Inconclusive results (about 18%) are left out. No stated cut-off is given here; in the data, active means normalized growth mostly below about 0.91 (no sharp cut-off); inconclusive means no clear call, values can overlap the other calls; inactive means mostly above about 0.92. This is one part of the list.

Assay: chemical genetic growth profiling, strain panel (AID 1159580);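 further: tested at 20 µM; growth read once vehicle control cultures reached saturation at 30 °C; 1 = growth at the plate median or of vehicle wells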
Details: growth OD

Measured: normalized growth

C[N+]1(C)C[C@H](O)[C@H](C(=O)[O-])C1
inactive: S. cerevisiae deletion strains, locus YJR043C, strain POL32, stronger effect = lower value 0.995 | S. cerevisiae deletion strains, locus YJR075W, strain HOC1, stronger effect = lower value 0.994 | S. cerevisiae deletion strains, locus YKL009W, strain mrt4, stronger effect = lower value 0.991 | S. cerevisiae deletion strains, locus YKL068W, stronger effect = lower value 0.996 | S. cerevisiae deletion strains, locus YKL085W, strain MDH1 (second series), stronger effect = lower value 0.988 | S. cerevisiae deletion strains, locus YKL085W, strain MDH1, stronger effect = lower value 0.988 | S. cerevisiae deletion strains, locus YKL160W, strain elf1, stronger effect = lower value 0.993 | S. cerevisiae deletion strains, locus YKL190W, strain CNB1, stronger effect = lower value 1.01 | S. cerevisiae deletion strains, locus YKR001C, strain vps1, stronger effect = lower value 0.995 | S. cerevisiae deletion strains, locus YKR026C, strain gcn3, stronger effect = lower value 1.01 | S. cerevisiae deletion strains, locus YKR091W, strain srl3, stronger effect = lower value 1.01 | S. cerevisiae deletion strains, locus YLL001W, strain dnm1, stronger effect = lower value 1 | S. cerevisiae deletion strains, locus YLL026W, stronger effect = lower value 1.02 | S. cerevisiae deletion strains, locus YLL041C, strain sdh2, stronger effect = lower value 1.01 | S. cerevisiae deletion strains, locus YLR027C, strain aat2, stronger effect = lower value 1.01 | S. cerevisiae deletion strains, locus YLR039C, strain RIC1, stronger effect = lower value 1.02 | S. cerevisiae deletion strains, locus YLR058C, strain SHM2, stronger effect = lower value 1.01 | S. cerevisiae deletion strains, locus YLR102C, strain apc9, stronger effect = lower value 0.995 | S. cerevisiae deletion strains, locus YLR221C, strain rsa3, stronger effect = lower value 0.997 | S. cerevisiae deletion strains, locus YLR258W, strain gsy2, stronger effect = lower value 1.03 | S. cerevisiae deletion strains, locus YLR262C, strain YPT6 (second series), stronger effect = lower value 1.02 | S. cerevisiae deletion strains, locus YLR262C, strain YPT6, stronger effect = lower value 1.01 | S. cerevisiae deletion strains, locus YLR268W, strain sec22, stronger effect = lower value 0.991 | S. cerevisiae deletion strains, locus YLR320W, strain mms22, stronger effect = lower value 1.03 | S. cerevisiae deletion strains, locus YLR330W, strain CHS5, stronger effect = lower value 1 | S. cerevisiae deletion strains, locus YLR342W, strain FKS1 (second series), stronger effect = lower value 1.02 | S. cerevisiae deletion strains, locus YLR342W, strain FKS1, stronger effect = lower value 1.01 | S. cerevisiae deletion strains, locus YLR357W, strain rsc2, stronger effect = lower value 1.02 | S. cerevisiae deletion strains, locus YLR370C, strain arc18, stronger effect = lower value 1.02 | S. cerevisiae deletion strains, locus YLR371W, strain rom2, stronger effect = lower value 0.996 | S. cerevisiae deletion strains, locus YLR384C, strain iki3, stronger effect = lower value 1.02 | S. cerevisiae deletion strains, locus YLR418C, strain cdc73, stronger effect = lower value 1.01 | S. cerevisiae deletion strains, locus YML016C, strain PPZ1, stronger effect = lower value 1.01 | S. cerevisiae deletion strains, locus YML032C, strain rad52, stronger effect = lower value 0.991 | S. cerevisiae deletion strains, locus YML120C, strain ndi1, stronger effect = lower value 0.991 | S. cerevisiae deletion strains, locus YML124C, strain tub3, stronger effect = lower value 0.997 | S. cerevisiae deletion strains, locus YMR058W, strain fet3, stronger effect = lower value 1.01 | S. cerevisiae deletion strains, locus YMR078C, strain ctf18, stronger effect = lower value 1.01 | S. cerevisiae deletion strains, locus YMR125W, strain sto1, stronger effect = lower value 1.02 | S. cerevisiae deletion strains, locus YMR129W, stronger effect = lower value 1.01 | S. cerevisiae deletion strains, locus YMR205C, strain PFK2, stronger effect = lower value 1.04 | S. cerevisiae deletion strains, locus YMR223W, strain ubp8, stronger effect = lower value 0.989 | S. cerevisiae deletion strains, locus YMR231W, strain pep5, stronger effect = lower value 1.01 | S. cerevisiae deletion strains, locus YMR263W, strain SAP30, stronger effect = lower value 1.02 | S. cerevisiae deletion strains, locus YMR307W, strain GAS1, stronger effect = lower value 1.07 | S. cerevisiae deletion strains, locus YNL067W, strain RPL9B, stronger effect = lower value 1.01 | S. cerevisiae deletion strains, locus YNL071W, strain lat1, stronger effect = lower value 1.02 | S. cerevisiae deletion strains, locus YNL128W, strain TEP1, stronger effect = lower value 1.01 | S. cerevisiae deletion strains, locus YNL153C, strain GIM3, stronger effect = lower value 1.01 | S. cerevisiae deletion strains, locus YNL209W, strain ssb2, stronger effect = lower value 1.01 | S. cerevisiae deletion strains, locus YNL233W, strain BNI4, stronger effect = lower value 1.01 | S. cerevisiae deletion strains, locus YNL248C, strain rpa49, stronger effect = lower value 0.98 | S. cerevisiae deletion strains, locus YNL250W, strain rad50, stronger effect = lower value 0.992 | S. cerevisiae deletion strains, locus YNL271C, strain bni1, stronger effect = lower value 0.995 | S. cerevisiae deletion strains, locus YNL298W, strain CLA4, stronger effect = lower value 1 | S. cerevisiae deletion strains, locus YNL307C, strain MCK1, stronger effect = lower value 1.01 | S. cerevisiae deletion strains, locus YNL322C, strain KRE1 (second series), stronger effect = lower value 1.02 | S. cerevisiae deletion strains, locus YNL322C, strain KRE1, stronger effect = lower value 1.01 | S. cerevisiae deletion strains, locus YNR049C, strain mso1, stronger effect = lower value 1.01 | S. cerevisiae deletion strains, locus YNR052C, strain pop2, stronger effect = lower value 1 | S. cerevisiae deletion strains, locus YOL006C, strain TOP1, stronger effect = lower value 1.06 | S. cerevisiae deletion strains, locus YOL012C, strain htz1 0.813 | S. cerevisiae deletion strains, locus YOL147C, strain pex11, stronger effect = lower value 1 | S. cerevisiae deletion strains, locus YOR001W, strain rrp6, stronger effect = lower value 0.989 | S. cerevisiae deletion strains, locus YOR061W, strain CKA2, stronger effect = lower value 1 | S. cerevisiae deletion strains, locus YOR069W, strain VPS5, stronger effect = lower value 1 | S. cerevisiae deletion strains, locus YOR070C, strain gyp1, stronger effect = lower value 1.01 | S. cerevisiae deletion strains, locus YOR080W, strain dia2, stronger effect = lower value 1.01 | S. cerevisiae deletion strains, locus YOR083W, strain WHI5, stronger effect = lower value 0.979 | S. cerevisiae deletion strains, locus YOR106W, strain vam3, stronger effect = lower value 0.996 | S. cerevisiae deletion strains, locus YOR136W, strain idh2, stronger effect = lower value 0.996 | S. cerevisiae deletion strains, locus YOR144C, strain elg1, stronger effect = lower value 0.996 | S. cerevisiae deletion strains, locus YOR184W, strain ser1, stronger effect = lower value 1.01 | S. cerevisiae deletion strains, locus YOR265W, strain rbl2, stronger effect = lower value 1.01 | S. cerevisiae deletion strains, locus YOR270C, strain vph1, stronger effect = lower value 1.02 | S. cerevisiae deletion strains, locus YOR290C, strain snf2, stronger effect = lower value 1 | S. cerevisiae deletion strains, locus YOR316C, strain cot1, stronger effect = lower value 0.995 | S. cerevisiae deletion strains, locus YPL051W, strain arl3, stronger effect = lower value 1.02 | S. cerevisiae deletion strains, locus YPL055C, strain LGE1, stronger effect = lower value 1.03 | S. cerevisiae deletion strains, locus YPL078C, strain atp4, stronger effect = lower value 1 | S. cerevisiae deletion strains, locus YPL106C, strain sse1, stronger effect = lower value 1.04 | S. cerevisiae deletion strains, locus YPL240C, strain hsp82, stronger effect = lower value 1.02 | S. cerevisiae deletion strains, locus YPL241C, strain CIN2, stronger effect = lower value 1.01 | S. cerevisiae deletion strains, locus YPR119W, strain clb2, stronger effect = lower value 1 | S. cerevisiae deletion strains, locus YPR141C, strain kar3, stronger effect = lower value 1 | S. cerevisiae deletion strains, locus YPR163C, strain tif3, stronger effect = lower value 0.996 | S. cerevisiae deletion strains, locus YPR167C, strain met16, stronger effect = lower value 0.995 | S. cerevisiae deletion strains, strain wtn01, stronger effect = lower value 0.988 | S. cerevisiae strains, strain wild type, stronger effect = lower value 1
